Consider five compounds from PubChem BioAssay.

Calls of active or inactive are those of the source. Unless noted, the rule behind the calls is not given here.

Test [1] can be described thus: anti-His antibody binders, primary screen, artefact control for SMM control protein annotation, biochemical, small-molecule microarray, 635 nm fluorescence (AID 1128).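 Note: score merges feature fluorescence with signal-to-noise for each printed compound spot.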 The note with it: anti-His Alexa647 antibody binding, higher = more signal.
Test [2] has as its system Human papillomavirus type 1a E7 protein (residues 1-88). Description: HPV1a E7 small-molecule binders, primary screen, biochemical, small-molecule microarray, residues 1-88, 635 nm (AID 1129). To be noted: small-molecule microarray binding, fluorescence 635 nm; higher = more signal.
Test [3] deals with Focal adhesion kinase 1 (Homo sapiens) (UniProt Q05397). Description: small-molecule microarray binders of FAK, primary screen, biochemical, 635/667 nm fluorescence, BSA, DTT (AID 1130).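 Note: composite of spot emission at 667 nm and signal to noise over triplicate slides.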 The note with it: PTK2 binding, 635 nm fluorescence, higher = more signal.
Chain of Focal adhesion kinase 1 (Homo sapiens) (Q05397 whole entry, looked up): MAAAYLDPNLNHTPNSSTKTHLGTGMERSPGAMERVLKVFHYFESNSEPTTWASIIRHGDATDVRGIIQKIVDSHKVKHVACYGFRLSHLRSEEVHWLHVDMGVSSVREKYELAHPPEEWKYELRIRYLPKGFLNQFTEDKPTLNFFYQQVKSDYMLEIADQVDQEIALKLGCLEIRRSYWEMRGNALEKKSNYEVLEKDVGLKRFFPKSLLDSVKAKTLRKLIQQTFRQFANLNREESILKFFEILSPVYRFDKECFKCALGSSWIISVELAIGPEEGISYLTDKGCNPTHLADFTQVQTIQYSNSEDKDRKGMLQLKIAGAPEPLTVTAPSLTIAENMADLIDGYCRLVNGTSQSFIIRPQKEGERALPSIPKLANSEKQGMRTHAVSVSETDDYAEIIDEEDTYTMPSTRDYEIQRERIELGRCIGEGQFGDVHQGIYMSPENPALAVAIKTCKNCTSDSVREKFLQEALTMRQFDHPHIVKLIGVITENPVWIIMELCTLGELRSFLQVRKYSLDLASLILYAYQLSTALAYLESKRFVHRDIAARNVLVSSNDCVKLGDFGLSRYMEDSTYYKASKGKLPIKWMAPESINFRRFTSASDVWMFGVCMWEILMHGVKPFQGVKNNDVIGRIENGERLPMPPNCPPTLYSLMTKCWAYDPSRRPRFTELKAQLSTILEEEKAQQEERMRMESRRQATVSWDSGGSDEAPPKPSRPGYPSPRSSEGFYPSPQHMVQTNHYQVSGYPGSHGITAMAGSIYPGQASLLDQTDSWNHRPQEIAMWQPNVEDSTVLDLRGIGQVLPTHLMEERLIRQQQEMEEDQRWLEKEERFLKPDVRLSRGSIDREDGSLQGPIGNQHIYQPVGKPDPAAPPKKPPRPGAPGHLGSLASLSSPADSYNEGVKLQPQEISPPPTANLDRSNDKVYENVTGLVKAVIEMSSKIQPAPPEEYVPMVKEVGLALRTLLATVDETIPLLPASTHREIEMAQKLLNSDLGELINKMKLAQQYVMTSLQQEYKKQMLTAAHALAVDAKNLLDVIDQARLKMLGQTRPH
Test [4] deals with Fibrinogen (Alexa647-labelled). Description: fibrinogen binders on compound microarrays, profiling panel, artefact control for SMM control-protein annotation, biochemical, small-molecule microarray, 635/667 nm fluorescence (AID 1131).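 Note: z-score merges 667 nm fluorescence with per-spot signal-to-noise over triplicate slides.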 The note with it: fibrinogen-A647 binding fluorescence, higher = more signal.
In test [5] the target is Follistatin (Homo sapiens) (UniProt P19883). Kind of test: follistatin binders on small-molecule microarrays, primary screen, biochemical, small-molecule microarray, 635/667 nm fluorescence (AID 1132). The note with it: FST binding, 635 nm fluorescence, higher = more signal.
Chain of Follistatin (Homo sapiens) (P19883 whole entry, looked up): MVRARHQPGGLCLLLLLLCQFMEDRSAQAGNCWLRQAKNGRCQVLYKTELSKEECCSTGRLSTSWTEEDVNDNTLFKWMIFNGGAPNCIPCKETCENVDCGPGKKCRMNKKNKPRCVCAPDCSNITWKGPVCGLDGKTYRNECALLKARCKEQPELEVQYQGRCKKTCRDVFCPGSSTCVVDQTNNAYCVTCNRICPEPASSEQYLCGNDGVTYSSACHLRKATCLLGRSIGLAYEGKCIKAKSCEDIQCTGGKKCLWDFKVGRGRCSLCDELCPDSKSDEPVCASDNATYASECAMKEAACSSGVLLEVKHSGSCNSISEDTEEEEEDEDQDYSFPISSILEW
Test [6] deals with Fibroblast growth factor 2 (Homo sapiens) (UniProt P09038). Kind of test: FGF2 binders on small-molecule microarrays, primary screen, biochemical, small-molecule microarray, 635/667 nm fluorescence (AID 1133). To be noted: small-molecule microarray binding, FGF2, fluorescence 635/667; higher = more signal.
Chain of Fibroblast growth factor 2 (Homo sapiens) (P09038 whole entry, looked up): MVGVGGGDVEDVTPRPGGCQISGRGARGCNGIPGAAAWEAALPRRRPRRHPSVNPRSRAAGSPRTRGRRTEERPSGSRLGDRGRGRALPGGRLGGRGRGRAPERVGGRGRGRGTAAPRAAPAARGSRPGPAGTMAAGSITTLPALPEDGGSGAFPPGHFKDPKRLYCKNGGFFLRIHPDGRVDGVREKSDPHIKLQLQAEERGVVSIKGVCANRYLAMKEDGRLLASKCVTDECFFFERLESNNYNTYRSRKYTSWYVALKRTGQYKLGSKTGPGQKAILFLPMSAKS
Test [7] in a line: mitochondrial membrane potential change in A549 cells, profiling panel, cell-based, JC-1 fluorescence, basal, 24 h, 100 nL (AID 1138).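 Note: A549 lung adenocarcinoma cells under basal conditions with no added stimulus; test concentration not given here.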 To be noted: higher = more signal.
For test [8], the system named is Lefty1. Description: Lefty1 binders on small-molecule microarrays, primary screen, biochemical, small-molecule microarray, 635/667 nm fluorescence (AID 1139). To be noted: small-molecule microarray binding, fluorescence 635/667; higher = more signal.
In test [9] the test system is wheat germ agglutinin (Triticum aestivum), Alexa647-labelled. Kind of test: wheat germ agglutinin binders on compound microarrays, profiling panel, artefact control for SMM control-protein annotation, biochemical, small-molecule microarray, 635/667 nm fluorescence (AID 1140).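 Note: score merges 667 nm feature emission with signal to noise over triplicate slides.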 To be noted: WGA-A647 binding, 635 nm fluorescence, higher = more signal.
The target of test [10] is Luciferin 4-monooxygenase (Photinus pyralis) (UniProt P08659). Description: firefly luciferase enzyme inhibitors, primary screen, biochemical, luminescence, purified enzyme, 2006 set (AID 1141).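 Note: cell-free assay with purified firefly luciferase at 100 ng per well in PBS; test concentration not given here.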 To be noted: SteadyGlo luminescence, 30 min, higher = more signal, called active from +8 up or from −8 down.
Chain of Luciferin 4-monooxygenase (Photinus pyralis) (P08659 whole entry, looked up): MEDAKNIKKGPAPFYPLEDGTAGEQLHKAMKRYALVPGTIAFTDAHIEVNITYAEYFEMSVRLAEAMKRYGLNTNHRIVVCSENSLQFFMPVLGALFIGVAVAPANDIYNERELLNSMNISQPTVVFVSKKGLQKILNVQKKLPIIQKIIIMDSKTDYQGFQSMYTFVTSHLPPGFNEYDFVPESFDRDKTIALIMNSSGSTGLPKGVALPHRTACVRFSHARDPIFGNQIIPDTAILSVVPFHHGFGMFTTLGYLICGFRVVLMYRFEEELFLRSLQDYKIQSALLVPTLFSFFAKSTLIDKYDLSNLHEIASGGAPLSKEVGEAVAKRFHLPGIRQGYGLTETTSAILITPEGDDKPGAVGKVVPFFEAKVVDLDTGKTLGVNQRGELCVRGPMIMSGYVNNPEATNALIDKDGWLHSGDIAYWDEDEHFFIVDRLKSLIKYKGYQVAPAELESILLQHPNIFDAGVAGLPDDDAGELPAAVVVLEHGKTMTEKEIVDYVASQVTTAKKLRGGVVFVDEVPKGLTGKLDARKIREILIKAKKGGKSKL
For test [11], the system named is Wnt5a (protein binding on small-molecule microarray). Description: Wnt5a binders on small-molecule microarray, primary screen, biophysical, 635/667 nm fluorescence (AID 1142).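 Note: fluorescence read at 667 nm with signal to noise per printed feature.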 The note with it: 635 nm fluorescence, higher = more signal.
A short description of test [12]: cell viability in Huh7 cells, primary screen, cytotoxicity control for HCV replication inhibitor project, CellTiter-Glo luminescence, basal, 48 h (AID 1143).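 Note: Huh7 hepatoma cells carrying a hepatitis C replication reporter with no stimulus; test concentration not given here.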 The note with it: Huh7 HCV replicon, higher = more signal, called active from +8 up or from −8 down. In general terms: ATP-based viability assays read luminescence as a measure of living cells.
Test [13] in a line: P. aeruginosa biofilm formation inhibitors, primary screen, PAO1 strain, BacTiter-Glo luminescence, LB-PBS (AID 1144). To be noted: 12 h, higher = more signal.
The nature of test [14]: CREB reporter modulators without forskolin, primary screen, cell-based, PC12, CRE-LacZ reporter, unstimulated (AID 1145). The note with it: no forskolin, luminescence, 4.5 h, higher = more signal, called active from +8 up or from −8 down.
Test [15] can be described thus: CREB reporter modulators under forskolin, primary screen, cell-based, PC12, CRE-LacZ reporter, forskolin-stimulated (AID 1146).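 Note: PC12 cells with 6xCRE LacZ reporter stimulated by forskolin 10 µM; beta-galactosidase reporter signal reflecting CREB driven transcription.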 To be noted: luminescence, 4.5 h, higher = more signal, called active from +8 up or from −8 down.
For test [16], the target named is Streptavidin (Streptomyces avidinii) (UniProt P22629). Description: streptavidin binders on small-molecule microarray, primary screen, artefact control for SMM compound annotation, biophysical, 635/667 nm fluorescence (AID 1147).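 Note: signal reflects streptavidin binding to arrayed compounds as a control protein.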 The note with it: streptavidin binding, higher = more signal.
Chain of Streptavidin (Streptomyces avidinii) (P22629 whole entry, looked up): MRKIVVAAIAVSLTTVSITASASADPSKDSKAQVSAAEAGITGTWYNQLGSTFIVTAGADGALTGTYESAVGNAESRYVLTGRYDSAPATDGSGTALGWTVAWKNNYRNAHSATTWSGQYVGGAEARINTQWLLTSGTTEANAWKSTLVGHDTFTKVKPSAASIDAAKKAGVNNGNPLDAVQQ
The nature of test [17]: small-molecule binders of probe aInhba, primary screen, biochemical, small-molecule microarray, 635/667 nm fluorescence (AID 1148).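 Note: score merges 667nm spot fluorescence with signal-to-noise for antibody binding to printed compounds.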 The note with it: higher = more signal.
Test [18] deals with Torsin-1A (Homo sapiens) (UniProt O14656). Kind of test: torsin A binders from cell lysate, primary screen, small-molecule microarray, wild-type, 635/667 nm (AID 1149). The note with it: COS7 hTOR1A-WT lysate, 635 nm fluorescence, higher = more signal.
Chain of Torsin-1A (Homo sapiens) (O14656 whole entry, looked up): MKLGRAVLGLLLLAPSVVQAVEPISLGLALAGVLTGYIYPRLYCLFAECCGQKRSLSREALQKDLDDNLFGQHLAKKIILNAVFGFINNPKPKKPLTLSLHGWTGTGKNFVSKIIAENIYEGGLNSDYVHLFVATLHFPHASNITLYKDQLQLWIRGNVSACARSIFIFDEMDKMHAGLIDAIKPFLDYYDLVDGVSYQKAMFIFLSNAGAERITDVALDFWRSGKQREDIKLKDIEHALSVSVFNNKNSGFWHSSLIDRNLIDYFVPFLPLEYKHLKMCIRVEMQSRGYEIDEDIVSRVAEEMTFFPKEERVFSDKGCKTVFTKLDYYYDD
Test [19] has the same target. Description: small-molecule binders of mutant TOR1A in lysate, primary screen, cell lysate, small-molecule microarray, COS7 lysate, 635/667 nm fluorescence (AID 1150).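 Note: score pools 667 nm emission and signal to noise measuring lysate protein binding.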 To be noted: COS7 hTOR1A mutant lysate, 635 nm fluorescence, higher = more signal.
The test system of test [20] is Sonic hedgehog protein (Shh). Kind of test: small-molecule binders of Shh protein, primary screen, biochemical, small-molecule microarray, 635/667 nm fluorescence (AID 1151).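 Note: Shh protein binding to compounds spotted on small-molecule microarray slides; score combines spot fluorescence intensity with signal-to-noise across triplicate slides.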 The note with it: small-molecule microarray binding, 635 nm fluorescence; higher = more signal.

Consider `CCOC(=O)C=Cc1cc([N+](=O)[O-])ccc1O`, for which the composite z-score in test [1] was -0.59; in test [2], -0.455; in test [3] it was -0.0779; in [4], -0.429; in test [5], -0.907; in [6] it was -0.652. For the same compound, the composite z-score in test [8] was -0.83; in test [9], -0.0396; in test [11], -0.128; in [16] it was 0.572; in test [17], -0.0523; in test [18] it was 0.437. The values for the composite z-score in [19] and in test [20] were 0.328 and -0.117, respectively. The z-score in test [7] is -2.31; in test [10], 1.38 (inactive); in test [12] it was -4.44 (inactive); in test [13], -0.283 (inactive); in [14], 0.173 (inactive); in [15] it was -2.08 (inactive).

As to `COc1cc2c(cc1OC)CN(C(=O)[C@H]1[C@@H]3C(=O)O[C@@H](c4ccccc4)[C@@H](c4ccccc4)N3[C@@H](c3ccc(O)cc3)[C@]13C(=O)Nc1ccc(C#CC4=CCCCC4)cc13)CC2`, the composite z-score was 2.11 in [1]; 1.19 in test [2]; -0.0164 in test [3]; 0.666 in test [4]; 1.22 in test [5]; 0.86 in test [6]. The composite z-score was found to be 1.2 in test [8]; 1.12 in [9]; 0.657 in test [11]; 1.45 in [16]; 0.288 in [17]; 0.302 in test [18]. In addition, the composite z-score in test [19] worked out at 0.454; in test [20], 1.07. For the same compound, the z-score in test [7] is 0.0961; in test [10], -1.1 (inactive); in test [12], -2.62 (inactive); in test [13] it was -0.693 (inactive); in test [14] it was -0.375 (inactive); in test [15] it was -0.267 (inactive).

On to `O=C1OCCC/C=C\[C@H]2OC34C=CCN(CCN5CCOCC5)C(=O)[C@H]3N(CCCO)C(=O)[C@@H]4C12` (stereo not given in full), for which the composite z-score was -0.851 in test [1]; -0.786 in test [2]; -0.253 in [3]; -1.16 in test [4]; -0.803 in [5]; -0.506 in test [6]. Further, the composite z-score in [8] is -0.483; in [9], 0.023; in [11] it was -0.196; in test [16] it was -0.388; in test [17], -0.292; in test [18], -0.222. In addition, the figures for the composite z-score in [19] and in [20] were 1.01 and -0.165, respectively. Also, the z-score is -0.278 in test [7]; 0.266 (inactive) in test [10]; 0.732 (inactive) in test [12]; 1.46 (inactive) in test [13]; -0.484 (inactive) in [14]; -0.947 (inactive) in test [15].

For the compound `CN1C(=O)C2C=CC(C(O)c3ccc(I)cc3)N(N3CCCCC3)C2C1=O` (stereo not given), the composite z-score in [1] is 1.09; in test [2], 1.21; in [3], 0.578; in test [4], 0.924; in test [5] it was 1.24; in test [6] it was -0.148. In addition, the composite z-score was 0.459 in test [8]; 1.2 in test [9]; 0.512 in [11]; 1.42 in [16]; 0.303 in test [17]; 0.702 in [18]. The composite z-score in test [19] worked out at 1.6; in test [20] it was 0.624. In addition, the z-score was 0.158 in test [7]; -1.05 (inactive) in [10]; -0.394 (inactive) in [12]; 0.175 (inactive) in test [13]; 0.246 (inactive) in [14]; 0.818 (inactive) in [15].

`C=C(COC)/C(=C/C[C@@H](OC(C)=O)c1ccc(CO)o1)c1cnc2ccccc2c1`: the composite z-score was 0.562 in test [1]; 1.14 in test [2]; -0.23 in test [3]; 0.962 in [4]; 1.44 in test [5]; 1.57 in [6]. The composite z-score in test [8] came out at 1.46; in test [9], 1.04; in test [11], 0.387; in [16], 1.3; in [17] it was 0.147; in [18] it was 0.797. Also, the composite z-score in [19] came to 0.73; in test [20] it was 2.1. In addition, the z-score is -0.482 in [7]; -3.82 (inactive) in test [10]; -0.0797 (inactive) in test [12]; -1.14 (inactive) in [13]; 0.159 (inactive) in test [14]; -1.6 (inactive) in test [15].
